Experimental findings from PubChem BioAssay (EPA / NIEHS) are described below.

Molecules are shown by their SMILES. Active and inactive are the calls of the source. How the source made its calls: active means hit-call score of the fitted dose curve at least 0.9, where 1 is the maximum; inactive means score below 0.9.

Holding throughout (conditions): mRNA level, 48 h; actives raise or lower the signal
Read-out in test [1]: Bcl-2 (BAD) gene, BAD (gene 572)
Put plainly: LTEA_HepaRG_BAD: Life Technologies and Expression Analysis (LTEA) Assay for Bcl-2 (BAD) gene using HepaRG (AID 2283469). The method in brief:
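Differentiated human HepaRG cells in serum-free induction medium were exposed in duplicate for 48 h to eight concentrations (top 100 uM, half-log steps, 0.5% DMSO). BAD mRNA was quantified by qRT-PCR normalised to ACTB, GAPDH and POLR2A, with bidirectional fitting versus DMSO.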

Read-out in test [2]: Bcl-2 (BAX) gene, BAX (gene 581)
Put plainly: LTEA_HepaRG_BAX: Life Technologies and Expression Analysis (LTEA) Assay for Bcl-2 (BAX) gene using HepaRG (AID 2283470). The method in brief: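 Differentiated HepaRG cells exposed 48 h in serum-free induction medium, eight half-log concentrations from 100 uM, in duplicate, 0.5% DMSO vehicle. BAX mRNA by TaqMan qRT-PCR, normalised to ACTB, GAPDH and POLR2A.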

Read-out in test [3]: adenosine kinase (ADK) gene, ADK (gene 132)
Put plainly: LTEA_HepaRG_ADK: Life Technologies and Expression Analysis (LTEA) Assay for adenosine kinase (ADK) gene using HepaRG (AID 2283471). The method in brief: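 Following 48 h exposure of HepaRG cells in 0.5% DMSO (top concentration 100 uM, duplicate wells), ADK mRNA induction or suppression was measured by qRT-PCR, normalised to ACTB/GAPDH/POLR2A, and fitted bidirectionally relative to vehicle.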

Read-out in test [4]: Alpha-fetoprotein (AFP) gene, AFP (gene 174)
Put plainly: LTEA_HepaRG_AFP: Life Technologies and Expression Analysis (LTEA) Assay for Alpha-fetoprotein (AFP) gene using HepaRG (AID 2283472). The gist of the method:
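Differentiated human HepaRG cells exposed 48 h in serum-free induction medium, 8-point half-log series from 100 uM in 0.5% DMSO, duplicate. AFP mRNA by qRT-PCR, normalized to ACTB, GAPDH, POLR2A; bidirectional fit vs DMSO.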

Read-out in a further test: BCL2L11 (gene 10018)
The experiment in a line: LTEA_HepaRG_BCL2L11: Life Technologies and Expression Analysis (LTEA) Assay for Bcl-2 (BCL2L11) gene using HepaRG (AID 2283473). The gist of the method:
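BCL2L11 transcript levels are measured by Fluidigm qRT-PCR, normalized to three housekeeping genes. HepaRG cultures were plated 48 h, then treated 48 h with test chemical (top 100 uM, half-log, 0.5% DMSO vehicle); curves were fitted bidirectionally against DMSO.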

Read-out in test [5]: Apolipoprotein A-V (APOA5) gene, APOA5 (gene 116519)
Put plainly: LTEA_HepaRG_APOA5: Life Technologies and Expression Analysis (LTEA) Assay for Apolipoprotein A-V (APOA5) gene using HepaRG (AID 2283474). The method in brief: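 APOA5 transcript levels were quantified by qRT-PCR, normalized to three housekeeping genes, after 48 h chemical treatment of HepaRG cells (8 points, 100 uM maximum, half-log steps, 0.5% DMSO). Curves fitted in both directions against vehicle.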

Read-out in test [6]: Apoptosis regulator Bcl-2 (Homo sapiens) (UniProt P10415)
Put plainly: LTEA_HepaRG_BCL2: Life Technologies and Expression Analysis (LTEA) Assay for Bcl-2 gene using HepaRG (AID 2283475). The gist of the method: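 Differentiated human HepaRG cells in serum-free induction medium exposed 48 h, in duplicate, to 8-point half-log series from 100 uM in 0.5% DMSO. BCL2 mRNA by qRT-PCR (TaqMan/Fluidigm), normalized to ACTB, GAPDH, POLR2A; bidirectional fit against DMSO.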

Read-out in test [7]: Bcl-2 (BID) gene, BID (gene 637)
Put plainly: LTEA_HepaRG_BID: Life Technologies and Expression Analysis (LTEA) Assay for Bcl-2 (BID) gene using HepaRG (AID 2283476). The method in brief:
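Gene expression by qRT-PCR in HepaRG cells after 48 h exposure, duplicate wells, eight half-log concentrations topping at 100 uM in 0.5% DMSO. Normalized to ACTB, GAPDH, POLR2A; bidirectional fitting relative to DMSO.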

Read-out in the next test: Caspase-3 (Homo sapiens) (UniProt P42574)
The experiment in a line: LTEA_HepaRG_CASP3: Life Technologies and Expression Analysis (LTEA) Assay for cysteine-aspartic acid protease (CASP3) using HepaRG (AID 2283477). The gist of the method: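 Expression of CASP3 was quantified by TaqMan qRT-PCR against three housekeeping genes (ACTB, GAPDH, POLR2A), bidirectionally versus 0.5% DMSO. HepaRG cultures received compounds in duplicate, top 100 uM with half-log steps, for 48 h in serum-free induction medium.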

Read-out in test [8]: Cytochrome P450 (CYP24A1), CYP24A1 (gene 1591)
Put plainly: LTEA_HepaRG_CYP24A1: Life Technologies and Expression Analysis (LTEA) Assay for Cytochrome P450 (CYP24A1) using HepaRG (AID 2283478). The gist of the method: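 mRNA of CYP24A1 quantified by TaqMan qRT-PCR (ACTB/GAPDH/POLR2A normalization) after 48 h chemical exposure of HepaRG cells, top concentration 100 uM, half-log steps, 0.5% DMSO vehicle, duplicates. Curves fitted bidirectionally against DMSO baseline.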

Read-out in test [9]: Cytochrome P450 (CYP1A2), CYP1A2 (gene 1544)
The experiment in a line: LTEA_HepaRG_CYP1A2: Life Technologies and Expression Analysis (LTEA) Assay for Cytochrome P450 (CYP1A2) using HepaRG (AID 2283479). The method in brief: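 CYP1A2 transcript measured by TaqMan qRT-PCR against three housekeeping genes after 48-hour chemical exposure of HepaRG cells. Eight-point half-log series topping at 100 uM in 0.5% DMSO, duplicates; gain or loss fitted relative to vehicle.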

Read-out in test [10]: cysteine-aspartic acid protease (CASP8), CASP8 (gene 841)
The experiment in a line: LTEA_HepaRG_CASP8: Life Technologies and Expression Analysis (LTEA) Assay for cysteine-aspartic acid protease (CASP8) using HepaRG (AID 2283480). The gist of the method: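 Differentiated human HepaRG cells, plated 48 h then switched to serum-free induction medium, were exposed in duplicate for 48 h to 8 half-log concentrations up to 100 uM in 0.5% DMSO. CASP8 mRNA was quantified by qRT-PCR, normalized to ACTB/GAPDH/POLR2A.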

Read-out in test [11]: Cytochrome P450 (CYP2B6), CYP2B6 (gene 1555)
Put plainly: LTEA_HepaRG_CYP2B6: Life Technologies and Expression Analysis (LTEA) Assay for Cytochrome P450 (CYP2B6) using HepaRG (AID 2283481). The gist of the method:
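CYP2B6 transcript level quantified by qRT-PCR against three housekeeping genes, fitted bidirectionally relative to DMSO. HepaRG cultures received chemicals for 48 h, 8-point half-log series from 100 uM in 0.5% DMSO, duplicate wells, serum-free induction medium.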

Read-out in test [12]: Cytochrome P450 2C19 (Homo sapiens) (UniProt P33261)
The experiment in a line: LTEA_HepaRG_CYP2C19: Life Technologies and Expression Analysis (LTEA) Assay for CYP2C19 using HepaRG (AID 2283482). The method in brief:
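CYP2C19 transcript levels by qRT-PCR, normalized to three housekeeping genes, in HepaRG cells after 48 h chemical exposure. Eight-point half-log series topping at 100 uM, 0.5% DMSO vehicle. Increases and decreases both fitted against DMSO.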

Read-out in a further test: CYP2C8 (gene 1558)
The experiment in a line: LTEA_HepaRG_CYP2C8: Life Technologies and Expression Analysis (LTEA) Assay for CYP2C8 using HepaRG (AID 2283483). The method in brief:
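Differentiated human HepaRG cells were exposed for 48 h in serum-free induction medium to eight half-log concentrations up to 100 uM in 0.5% DMSO, in duplicate. CYP2C8 mRNA was measured by TaqMan qRT-PCR, normalized to ACTB, GAPDH and POLR2A, and fitted bidirectionally against DMSO.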

Read-out in another test: CYP2C9 (gene 1559)
The experiment in a line: LTEA_HepaRG_CYP2C9: Life Technologies and Expression Analysis (LTEA) Assay for CYP2C9 using HepaRG (AID 2283484). The method in brief:
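Differentiated human HepaRG cells were exposed 48 h in serum-free induction medium to eight half-log concentrations up to 100 uM in 0.5% DMSO. CYP2C9 mRNA was measured by qRT-PCR, normalized to ACTB, GAPDH and POLR2A, and fitted bidirectionally against DMSO.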

Read-out in a further test: CYP2E1 (gene 1571)
The experiment in a line: LTEA_HepaRG_CYP2E1: Life Technologies and Expression Analysis (LTEA) Assay for CYP2E1 using HepaRG (AID 2283485). The gist of the method:
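HepaRG cells, plated 48 h, then exposed 48 h in serum-free induction medium to eight half-log concentrations from 100 uM in 0.5% DMSO, duplicate. CYP2E1 mRNA by qRT-PCR, normalized to ACTB/GAPDH/POLR2A; bidirectional fit versus DMSO.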

Read-out in another test: CYP4A11 (gene 1579)
Put plainly: LTEA_HepaRG_CYP4A11: Life Technologies and Expression Analysis (LTEA) Assay for CYP4A11 using HepaRG (AID 2283486). The method in brief: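 Readout is CYP4A11 transcript level by qRT-PCR, normalized to three housekeeping genes and fitted bidirectionally against 0.5% DMSO. Human HepaRG cells were treated 48 h, in duplicate, with an 8-point half-log series topping at 100 uM.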

Read-out in test [13]: Cytochrome P450 3A4 (Homo sapiens) (UniProt P08684)
The experiment in a line: LTEA_HepaRG_CYP3A4: Life Technologies and Expression Analysis (LTEA) Assay for CYP3A4 using HepaRG (AID 2283487). The gist of the method: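 In a human hepatic line (HepaRG), duplicate wells were treated 48 h with up to 100 uM chemical in half-log dilutions. Endpoint: CYP3A4 mRNA induction or loss relative to 0.5% DMSO vehicle, by qRT-PCR.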

Read-out in test [14]: Alkaline Phosphatase, Placental (ALPP) gene, ALPP (gene 250)
The experiment in a line: LTEA_HepaRG_ALPP: Life Technologies and Expression Analysis (LTEA) Assay for Alkaline Phosphatase, Placental (ALPP) gene using HepaRG (AID 2283468). The method in brief: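 ALPP transcript level, measured by qRT-PCR and normalized to three housekeeping genes (ACTB, GAPDH, POLR2A), after 48 h dosing of differentiated HepaRG in serum-free induction medium. Top concentration 100 uM with half-log dilutions (8 points, 0.5% DMSO, duplicates); bidirectional fitting relative to DMSO.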

Chain of Caspase-3 (Homo sapiens) (P42574 whole entry, looked up): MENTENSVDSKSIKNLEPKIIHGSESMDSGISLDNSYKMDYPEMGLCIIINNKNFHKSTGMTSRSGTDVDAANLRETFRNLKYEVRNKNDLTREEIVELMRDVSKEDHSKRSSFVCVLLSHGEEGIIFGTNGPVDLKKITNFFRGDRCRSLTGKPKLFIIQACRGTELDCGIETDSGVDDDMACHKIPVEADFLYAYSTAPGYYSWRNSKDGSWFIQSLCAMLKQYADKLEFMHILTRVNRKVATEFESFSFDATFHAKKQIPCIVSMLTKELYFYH
Chain of Apoptosis regulator Bcl-2 (Homo sapiens) (P10415 whole entry, looked up): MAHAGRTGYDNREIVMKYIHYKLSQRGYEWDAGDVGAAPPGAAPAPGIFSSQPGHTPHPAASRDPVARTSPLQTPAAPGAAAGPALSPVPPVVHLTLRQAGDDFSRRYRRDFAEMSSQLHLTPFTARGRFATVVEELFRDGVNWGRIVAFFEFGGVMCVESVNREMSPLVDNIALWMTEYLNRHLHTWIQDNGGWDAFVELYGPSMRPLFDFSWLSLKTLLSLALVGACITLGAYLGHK
Chain of Cytochrome P450 2C19 (Homo sapiens) (P33261 whole entry, looked up): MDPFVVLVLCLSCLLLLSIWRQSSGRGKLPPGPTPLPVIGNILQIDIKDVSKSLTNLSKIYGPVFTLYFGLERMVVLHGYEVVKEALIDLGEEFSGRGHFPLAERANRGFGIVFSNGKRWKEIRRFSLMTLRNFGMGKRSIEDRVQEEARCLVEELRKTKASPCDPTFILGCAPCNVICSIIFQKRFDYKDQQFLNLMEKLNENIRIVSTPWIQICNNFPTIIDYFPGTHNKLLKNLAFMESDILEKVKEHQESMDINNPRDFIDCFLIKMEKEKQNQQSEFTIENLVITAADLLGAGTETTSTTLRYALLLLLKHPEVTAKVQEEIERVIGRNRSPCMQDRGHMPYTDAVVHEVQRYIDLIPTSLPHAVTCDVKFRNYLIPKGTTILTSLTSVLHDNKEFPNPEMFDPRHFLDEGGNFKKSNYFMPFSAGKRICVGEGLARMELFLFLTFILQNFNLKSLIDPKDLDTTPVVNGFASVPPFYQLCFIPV
Chain of Cytochrome P450 3A4 (Homo sapiens) (P08684 whole entry, looked up): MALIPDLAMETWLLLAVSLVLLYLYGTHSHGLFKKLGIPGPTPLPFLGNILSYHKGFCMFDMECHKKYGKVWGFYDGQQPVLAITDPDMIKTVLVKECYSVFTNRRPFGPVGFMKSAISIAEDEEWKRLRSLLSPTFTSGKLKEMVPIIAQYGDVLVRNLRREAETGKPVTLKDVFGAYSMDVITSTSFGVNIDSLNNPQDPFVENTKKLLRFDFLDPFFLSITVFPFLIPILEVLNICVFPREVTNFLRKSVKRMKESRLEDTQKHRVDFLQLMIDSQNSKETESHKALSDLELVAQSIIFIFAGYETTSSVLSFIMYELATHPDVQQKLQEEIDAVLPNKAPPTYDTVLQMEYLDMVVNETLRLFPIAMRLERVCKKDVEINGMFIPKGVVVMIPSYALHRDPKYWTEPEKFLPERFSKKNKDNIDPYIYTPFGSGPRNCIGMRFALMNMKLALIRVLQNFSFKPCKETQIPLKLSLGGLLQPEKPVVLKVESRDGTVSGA

For orientation: AC50 means the concentration giving half of the maximal activity seen. With `O=[N+]([O-])c1cc(C(F)(F)F)c(Cl)c([N+](=O)[O-])c1Nc1ncc(C(F)(F)F)cc1Cl`, the outcome (in test [1]; in test [2]; in test [5]; in [6]; in test [7]; with Caspase-3 (Homo sapiens)) was inactive. Also, the result in test [8] and in test [10] was inactive. Further, the half-maximal activity concentration (AC50) in test [3] was 50 µM (active); in [4], 23 µM (active); with BCL2L11 (gene 10018) it was 66.3 µM (active); in test [9], 8.27 µM (active); in [11], 13 µM (active); in [12], 26 µM (active). Moreover, the AC50 in the test with CYP2C8 (gene 1558) is 26.8 µM (active); in the test with CYP2C9 (gene 1559), 17.8 µM (active); in the test with CYP2E1 (gene 1571), 13.1 µM (active); with CYP4A11 (gene 1579) it was 27.6 µM (active); in test [13], 30.2 µM (active).
Turning to `Cc1ccn2nc(S(=O)(=O)Nc3c(F)cccc3F)nc2n1`, the outcome (in [14]; in [1]; in test [2]; in test [4]; in the test with BCL2L11 (gene 10018); in test [5]) was inactive. Moreover, the call (in [6]; in test [7]; in the test with Caspase-3 (Homo sapiens); in test [8]; in test [9]; in test [10]) was inactive. The result (in test [11]; in test [12]; in the test with CYP2C8 (gene 1558); in the test with CYP2C9 (gene 1559); in the test with CYP2E1 (gene 1571); with CYP4A11 (gene 1579)) was inactive. In addition, the AC50 in test [13] is 40.5 µM (active).
As to `C#CC(C)(C)NC(=O)c1cc(Cl)cc(Cl)c1`, the AC50 in [14] was 17.3 µM (active); in test [9], 50 µM (active); in test [11] it was 8.65 µM (active); in test [12], 20.2 µM (active); with CYP2E1 (gene 1571), 26.1 µM (active); in test [13] it was 5.13 µM (active). Further, the result (in test [1]; in test [2]; in [3]; in the test with BCL2L11 (gene 10018); in test [5]; in test [6]) was inactive. Further, the compound was classed as inactive (in [7]; in the test with Caspase-3 (Homo sapiens); in test [8]; in test [10]; in the test with CYP2C8 (gene 1558); with CYP2C9 (gene 1559)). Besides, the call in the test with CYP4A11 (gene 1579) was inactive.
